# Experimental data from the supplement of paper PMC13380429.
# Columns and labels:
# [1] = system: Vero E6 infected with SARS-CoV-2; assay: morphology score (similarity to uninfected cells); higher = more like uninfected cells; conditions: 24 h
# [2] = system: Vero E6 infected with SARS-CoV-2; assay: SARS-CoV-2 infection rate relative to infected DMSO; higher = more infection, active = 60 or less; conditions: 24 h
SMILES,morphology score [1],SARS-CoV-2 infection rate [2]
OCc1c[nH]c2ccccc12 [indole-3-carbinol] (10 µM),0.0621,94.5% (inactive)
COc1cc2ncn(-c3cc(OCc4ccccc4C(F)(F)F)c(C(N)=O)s3)c2cc1OC (10 µM),-0.0651,106% (inactive)
OC[C@H]1O[C@H](O[C@H]2O[C@H](CO)[C@@H](O)[C@H](O)[C@H]2O)[C@H](O)[C@@H](O)[C@@H]1O [cabaletta] (10 µM),-0.0856,104% (inactive)
CCC(CC)CC1(C(=O)Nc2ccccc2SC(=O)C(C)C)CCCCC1 [dalcetrapib] (10 µM),0.152,111% (inactive)
Cn1cnc2c(F)c(Nc3ccc(Br)cc3F)c(C(=O)NOCCO)cc21 [binimetinib] (0.833333 µM),-0.00339,110% (inactive)
CN1[C@@H]2CC[C@H]1C[C@@H](OC(=O)c1cc(Cl)cc(Cl)c1)C2 [bemesetron] (10 µM),0.216,89.5% (inactive)
COC(=O)Nc1ccc2[nH]cc(CCNC(C)=O)c2c1 (10 µM),0.0711,108% (inactive)
Clc1ccc2c(c1)CCc1cccnc1C2=C1CCNCC1 [desloratadine] (10 µM),0.351,76% (inactive)
c1nc2c(NC3CCCCC3)nc(Nc3ccc(N4CCOCC4)cc3)nc2[nH]1 [reversine] (10 µM),-0.11,106% (inactive)
CC/C(=C(/CC)c1ccc(O)cc1)c1ccc(O)cc1 [diethylstilbestrol] (10 µM),-0.0992,102% (inactive)
CC1(c2ccccc2)OC(C(=O)O)=CC1=O (configuration not stated) [acifran] (10 µM),0.119,102% (inactive)
CCc1cccc(N(C)C(=N)Nc2cccc3ccccc23)c1 [aptiganel] (10 µM),0.0916,104% (inactive)
CCOC(=O)CSCCC1NC(C(=O)O)CS1 (configuration not stated) [letosteine] (10 µM),-0.0697,117% (inactive)
COc1ccc(C2=N[C@@H](c3ccc(Cl)cc3)[C@@H](c3ccc(Cl)cc3)N2C(=O)N2CCNC(=O)C2)c(OC(C)C)c1 [nutlin-3] (0.833333 µM),0.101,117% (inactive)
Cc1cc(C)cc(C(=O)N(C)[C@H](Cc2ccc(-c3ccccc3)cc2)C(=O)N[C@@H](Cc2c[nH]c3ccccc23)C(=O)O)c1 (10 µM),0.0271,95% (inactive)
COCCN1CCN(Cc2ccc(-c3n[nH]c4c3C(=O)c3c(NC(=O)NN5CCOCC5)cccc3-4)cc2)CC1 (10 µM),-0.35,117% (inactive)

SMILES,morphology score [1],SARS-CoV-2 infection rate [2]
CCCCCCCCCCCCCCCCOP(=O)([O-])OCC[N+](C)(C)C [miltefosine] (0.833333 µM),0.182,94.5% (inactive)
CC1=C(C(=O)OC(C)C)C(c2cccc([N+](=O)[O-])c2)C(C(=O)OC2CN(C(c3ccccc3)c3ccccc3)C2)=C(N)N1 (configuration not stated) [azelnidipine] (10 µM),0.295,71.5% (inactive)
CCCCCCOc1ccccc1C(N)=O [exalamide] (10 µM),0.105,108% (inactive)
Cc1ccsc1/C=C/C1=NCCCN1C [morantel] (10 µM),-0.00401,99.5% (inactive)
N[C@H](C(=O)O)[C@H](O)c1ccc(O)c(O)c1 [droxidopa] (10 µM),-0.0971,122% (inactive)
O=C(Nc1ccc(Oc2ccc(Cl)cn2)c(Cl)c1)c1ccccn1 (10 µM),0.0983,102% (inactive)
S=P(N1CC1)(N1CC1)N1CC1 [thiotepa] (10 µM),0.127,96% (inactive)
c1ccc2c(Oc3nc(Nc4ccc(N5CCOCC5)cc4)c4ncn(C5CCCCC5)c4n3)cccc2c1 [purmorphamine] (10 µM),-0.227,113% (inactive)
C[C@]12CCC(=O)C=C1CC[C@@H]1[C@@H]2[C@@H](O)C[C@@]2(C)[C@H]1CC[C@]2(O)C(=O)COC(=O)CCC(=O)O [hydrocortisone-hemisuccinate] (10 µM),-0.338,116% (inactive)
CCCCCCCC/C=C\CCCCCCCC(N)=O [oleamide] (10 µM),0.242,94.5% (inactive)
CC(=O)NCCCCCC(=O)O [acexamic-acid] (10 µM),-0.0574,112% (inactive)
CC(=O)Oc1cc(C(F)(F)F)ccc1C(=O)O [triflusal] (10 µM),0.126,102% (inactive)
O=c1cc(N2CCOCC2)oc2c1ccc1ccccc12 (10 µM),0.258,110% (inactive)
Nc1ccn([C@@H]2O[C@@](CO)(CCl)[C@@H](O)[C@H]2F)c(=O)n1 (10 µM),-0.0112,104% (inactive)
CNc1cc(OC)c(C(=O)NC2CCN(Cc3ccccc3)C2C)cc1Cl (configuration not stated) [nemonapride] (10 µM),0.642,36.5% (active)
